High-throughput results as filed in PubChem.
Only a selection was taken, and hits are over-represented in it overall.
TTR transcr act – TTR transcription activators in neuroblastoma reporter cells, primary screen, cell-based, luminescence, SH-SY5Y, TTR promoter Gaussia luciferase | actives 1.3% (n = 92,000) | 100% = recombinant luciferase protein wells | activation, % at 16.7 µM | AID 1117267, 2014;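 active means activation above the mean of all tested compounds plus 3 SD, cut at about 9.5% in these data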;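 further: cells exposed to compounds for one day before reading; 0% = median of all test compound wells on the plate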
HuH7 TTR inh – TTR promoter reporter inhibitors in hepatoma cells, counter-screen for TTR transcription activator project, cell-based, luminescence, HuH7 hepatoma. shares compounds with TTR transcr act. HuH7 TTR promoter-Gaussia luciferase reporter. inhibition, % at 16.7 µM. actives 4% (n = 1,100). AID 1117279, 2014;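 active means average inhibition above the solvent-only control wells' mean plus 3 SD, cut at about 15% in these data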;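 further: 0% = cells with DMSO only and 100% = cells with inhibitor control FD; inhibitors lower well luminescence so higher value means more inhibition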
TTR act confirm – TTR transcription activators, retest, confirmation, cell-based, luminescence, SH-SY5Y, triplicate; SHSY5Y TTR promoter Gaussia luciferase; 100% = purified Lucia enzyme wells, no cells; activation, % at 16.7 µM; shares compounds with TTR transcr act; 1,100 tested, under 10 active;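 active means mean activation above a set limit taken from the earlier primary screen, cut at about 11% in these data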;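 further: 0% = DMSO-treated cells and 100% = recombinant Lucia luciferase without cells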
An asterisk follows results filed as active.

`C=CC(=O)NC1CCCCN(CC)C1=O` (centres undefined) gave TTR transcr act 4.3.
Screening COc1cc(F)ccc1-c1csc(C(C)(O)c2ccccc2)n1 (centres undefined) returned TTR transcr act 2.1.
For CCc1ccc2[nH]c(=O)c(CN(Cc3ccco3)C(=S)NCC3CCCO3)cc2c1 (centres undefined) the results were TTR transcr act 12.2*, HuH7 TTR inh -24.2 and TTR act confirm 1.8.
`Oc1ccc(Nc2ncnc3c2oc2ccccc23)cc1` gave TTR transcr act 0.0.
Screening COc1cc(C(=O)N2C[C@@H]3CCC[C@H]2C3)ccc1OC1CCN(C(C)=O)CC1 returned TTR transcr act 16.1*, HuH7 TTR inh -8.4 and TTR act confirm 0.2.
Screening O=C(O)c1ccccc1Nc1ccc([N+](=O)[O-])cc1C(=O)O returned TTR transcr act 1.4.
COC(=O)COc1ccc(S(=O)(=O)Nc2ccc3c(c2)OCO3)cc1Cl was read as TTR transcr act 0.2.
COc1ccc(CN2C(=O)CCCC2(C)c2nnnn2-c2c(C)cccc2C)cc1OC (centres undefined) was read as TTR transcr act 1.0.
`CN(C)C(=O)CCc1ccc2c3c([nH]c2c1)[C@]1(CCC2CCCC2)[C@@H](C(=O)N2CCOCC2)C[C@H](CC(=O)NCCC2=CCCCC2)C(=O)N1CC3` gave TTR transcr act -2.9.
CCOC(=O)Cc1csc(NC(=O)COc2cccc(C)c2)n1 was read as TTR transcr act 0.3.
Screening Cn1c2ccccc2c(=O)c2c(=O)n(Cc3ccco3)c(-c3ccc(F)cc3)nc21 returned TTR transcr act 2.6.
For CCOC(=O)CNC(=O)CCc1nnc2ccc(N3CCC(C)CC3)nn12 the results were TTR transcr act -1.2.
Screening CC(C)c1ccc(OCC(=O)Nc2ccncc2)cc1 returned TTR transcr act -0.7.
COC(=O)[C@H](CCSC)NC(=O)Nc1ccc(C(C)C)cc1 was read as TTR transcr act -1.1.
C[C@@H]1CN([C@H](C)CO)C(=O)c2cc(NC(=O)Cc3cn(C)c4ccccc34)ccc2O[C@H]1CN(C)C(=O)Nc1ccc2c(c1)OCO2 was read as TTR transcr act -3.9.
`COc1cccc(NC(=O)c2ccnc(N3CCC(C(=O)NCc4ccccc4OC)CC3)c2)c1` gave TTR transcr act -1.7.
C=C(C)C(=O)Nc1cccc(C2=NOC3(C2)C[C@@H](C(N)=O)N(C(=O)C2(C)CC2)C3)c1 (some centres undefined) was read as TTR transcr act 4.6.
For CC(C)C[C@H](NC(C)(C)C(=O)NC1CCCCC1)C(=O)NCCc1c[nH]c2ccccc12 the results were TTR transcr act 1.5.
COC(=O)CNC(=O)[C@H](Cc1ccccc1)NC1(C(=O)NCCc2c[nH]c3ccccc23)CCCCC1 was read as TTR transcr act -1.6.
O=C(N/N=C/c1ccc(O)c(O)c1)N/N=C/c1ccc(O)c(O)c1 was read as TTR transcr act 11.2*, HuH7 TTR inh -10.5 and TTR act confirm -0.8.
Screening CC(Oc1ccc(Br)cc1)C(=O)Nc1ccc(S(=O)(=O)N(C)C2CCN(C)CC2)cc1 (centres undefined) returned TTR transcr act -2.8.
Screening Nc1[nH]c2cc(C(F)(F)F)ccc2c1C(=O)N1CCN(CCc2ccccc2)CC1 returned TTR transcr act -0.7.
`CC(C)CNC(=O)OCc1cn(Cc2c(F)cccc2F)nn1` gave TTR transcr act 0.9.
C[C@H](CO)N1C[C@H](C)[C@H](CN(C)C(=O)Nc2ccccc2F)OCc2cnnn2CCCC1=O was read as TTR transcr act -0.5.
`Cc1cccc(C(=O)Nc2c(C(=O)N(C)C)cnn2-c2ccccc2)c1` gave TTR transcr act 10.7*, HuH7 TTR inh -12.8 and TTR act confirm -0.6.
`CNC(=O)C[C@@H]1CC[C@@H]2[C@H](COc3ccc(NC(=O)c4cccc(F)c4)cc3C(=O)N2C)O1` gave TTR transcr act 3.4.
CC(C)c1ccc(NC(=O)COC(=O)COc2ccccc2)cc1 was read as TTR transcr act 10.1*, HuH7 TTR inh -6.8 and TTR act confirm 0.1.
O=C(Nc1ccc(F)cc1F)N1CCN(CCc2ccccc2)CC1 was read as TTR transcr act -0.3.
Nc1nnc(CCS(=O)(=O)c2cc(Cl)ccc2Cl)s1 was read as TTR transcr act 23.5*, HuH7 TTR inh -8.4 and TTR act confirm -0.6.
Screening COc1cc2c(cc1NC(=O)c1cc(-c3ccncc3)nc3ccccc13)oc1ccccc12 returned TTR transcr act 15.2*, HuH7 TTR inh 4.5 and TTR act confirm -0.7.
Screening CCOC(=O)c1cnn(-c2ccccc2)c1NC(=O)c1ccccc1 returned TTR transcr act -1.1.
`CCCCn1c(N)c(N(CCC(C)C)C(=O)CC2CCCC2)c(=O)[nH]c1=O` gave TTR transcr act -1.1.
CCCCC(=O)Nc1ccc(Br)cn1 was read as TTR transcr act 0.9.
COC(=O)[C@]12CCCCC=C1N(Cc1ccc(OC)cc1)C(=O)[C@@H]2CC(=O)NCc1ccc(OC)c(OC)c1 was read as TTR transcr act -2.2.
For CC(C)[C@H](NC(=O)OCc1ccccc1)C(=O)NCc1ccccc1 the results were TTR transcr act 0.8.
For CCC[C@H]1[C@@H](O)CC[C@@]23CCCN2C(=O)CCC[C@@H]13 the results were TTR transcr act 0.1.
Screening Cc1cc(NC(=O)C(C)SCC(=O)OC(C)C(=O)Nc2ccc(F)cc2Cl)no1 (centres undefined) returned TTR transcr act 11.6*, HuH7 TTR inh -8.6 and TTR act confirm 0.5.
Screening COc1n[nH]c(C(=O)Nc2cc(F)ccc2C)c1[N+](=O)[O-] returned TTR transcr act 10.4*, HuH7 TTR inh -15.3 and TTR act confirm -1.0.
For CC(C)(C)c1nnc(NS(=O)(=O)c2cc(Cl)ccc2Cl)s1 the results were TTR transcr act 2.0.
For CCOc1ccc(C(=O)NC2CCN(C(=O)NCc3ccccc3)CC2)cc1 the results were TTR transcr act -0.6.
CCOC(=O)Cc1csc(NC(=O)CCC(=O)O)n1 was read as TTR transcr act 1.7.
CC(=O)Nc1sc2c(c1-c1nc(-c3ccccc3)cs1)CCN(C(C)C)C2 was read as TTR transcr act -0.6.
CC(=O)N1/C(=C/c2ccc(N(C)C)cc2)C(=O)c2ccccc21 was read as TTR transcr act -2.4.
COc1ccc(OCC(=O)Nc2ccccc2OC)cc1 was read as TTR transcr act 5.5.
CCC[C@H]1[C@@H](NS(=O)(=O)c2ccccc2[N+](=O)[O-])CC[C@@]23CCCN2C(=O)CCC[C@@H]13 was read as TTR transcr act -0.9.
Screening O=S1(=O)CCOCC(CO)N1Cc1cccc(Br)c1 (centres undefined) returned TTR transcr act 1.0.
For C[C@@H]1CN([C@@H](C)CO)C(=O)CCCn2nncc2CO[C@H]1CN(C)C(=O)Nc1ccc(N2CCN(C)CC2)cc1 the results were TTR transcr act 2.6.
CCOc1ccc(N(C(C)=O)c2nc(C)cc(C)c2C#N)cc1 was read as TTR transcr act 19.3*, HuH7 TTR inh -6.4 and TTR act confirm 0.2.
